The nature of experiment [1]: TOX21_p53_BLA_p5_viability: Viability Assessment in the Tox21 HCT-116 p53 Agonism Beta-lactamase Assay, Phase 5 (AID 2283600). An outline of the steps: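 Decreased CellTiter-Glo luminescence denotes lost viability. Exposure: 16 h at 37C, 5% CO2, with compounds from DMSO stocks diluted 217-fold in wells of 4000 cells.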
Experiment [2] concerns the target Cellular tumor antigen p53 (Homo sapiens) (UniProt P04637). Nature of the experiment: TOX21_p53_BLA_p4_ratio: Tox21 HCT-116 p53 Agonism Beta-lactamase Assay, Ratio, Phase 4 (AID 2283601). An outline of the steps: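 HCT-116 p53 beta-lactamase reporter cells (4000/well) preincubated 5 h, then compound (217-fold dilution of DMSO stock) for 16 h at 37C. CCF4-AM substrate added 2 h at room temperature; 460/530 nm emission ratio fitted upward versus DMSO.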

A short description of experiment [3]: Tanguay_ZF_120hpf_MORT_legacy: (Legacy) Oregon State University Tanguay Lab 120 Hour Post-fertilization zebrafish Assay for Mortality (AID 2283633).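 On AC50: fitted as increase in binary mortality versus DMSO negative control.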 An outline of the steps:
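Dechorionated Tropical 5D wild-type zebrafish embryos, one per well from 6 hpf, static exposure in 0.64% DMSO at 28C until 120 hpf. Mortality scored as binary by brightfield microscopy at 24 and 120 hpf.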

Experiment [4] is described as follows: Tanguay_ZF_120hpf_YSE_legacy: (Legacy) Oregon State University Tanguay Lab 120 Hour Post-fertilization zebrafish Assay for Yolk Sac Edema (AID 2283634).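 On AC50: actives raise the incidence of yolk sac edema above the DMSO baseline.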 An outline of the steps: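 Dechorionated Tropical 5D wild-type zebrafish embryos were exposed statically, one per well, from 6 to 120 hpf at 28C in 0.64% DMSO. Yolk sac edema was scored present/absent by brightfield at 120 hpf, and dead embryos were excluded.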

The nature of experiment [5]: Tanguay_ZF_120hpf_AXIS_legacy: (Legacy) Oregon State University Tanguay Lab 120 Hour Post-fertilization zebrafish Assay for Body Axis Malformation (AID 2283635).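 On AC50: potency for an increased fraction of larvae scored with body axis malformation.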 An outline of the steps: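 Dechorionated wild-type Tropical 5D zebrafish embryos, one per well, statically exposed from 6 hpf to 120 hpf at 28C in 0.64% DMSO final. Body axis malformation scored present/absent by brightfield microscopy at 120 hpf; dead embryos excluded.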

Experiment [6] is described as follows: Tanguay_ZF_120hpf_EYE_legacy: (Legacy) Oregon State University Tanguay Lab 120 Hour Post-fertilization zebrafish Assay for Eye Malformation (AID 2283636).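 Further: binary presence or absence of eye malformation scored by brightfield in 120 hpf larvae.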 An outline of the steps:
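5D wild-type embryos, pronase-dechorionated at 4 hpf; static exposure 6–120 hpf, 28C, dark; DMSO 0.64% final; 5uM trimethyltin chloride positive control. Binary eye-defect scoring at 120 hpf; dead embryos not scored.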

Experiment [7] is described as follows: Tanguay_ZF_120hpf_SNOU_legacy: (Legacy) Oregon State University Tanguay Lab 120 Hour Post-fertilization zebrafish Assay for Snout Malformation (AID 2283637). An outline of the steps:
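Binary brightfield scoring of snout malformation at 120 hpf. Dechorionated 5D wild-type embryos, one per well, static exposure from 6 hpf at 28C, sealed and dark; final DMSO 0.64% (vol/vol), DMSO as baseline; 5uM trimethyltin chloride positive control.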

Experiment [8] in a line: Tanguay_ZF_120hpf_JAW_legacy: (Legacy) Oregon State University Tanguay Lab 120 Hour Post-fertilization zebrafish Assay for Jaw Malformation (AID 2283638).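 On AC50: active means more embryos with jaw malformation than DMSO controls.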 An outline of the steps:
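Dechorionated Tropical 5D wild-type zebrafish embryos, one per well, exposed statically from 6 hpf to 120 hpf at 28C in 0.64% DMSO. Jaw malformation was scored by brightfield microscopy as present or absent. It was not scored in dead embryos.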

Experiment [9] in a line: Tanguay_ZF_120hpf_OTIC_legacy: (Legacy) Oregon State University Tanguay Lab 120 Hour Post-fertilization zebrafish Assay for Otic Vesicle Malformation (AID 2283639). An outline of the steps: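 Brightfield scoring at 120 hpf, binary present/absent; DMSO negative control, 5uM trimethyltin chloride positive control. Static exposure at 28C, final DMSO 0.64% (vol/vol). Dead embryos not scored for malformation.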

Experiment [10] can be described thus: Tanguay_ZF_120hpf_PE_legacy: (Legacy) Oregon State University Tanguay Lab 120 Hour Post-fertilization zebrafish Assay for Pericardial Edema (AID 2283640).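 On AC50: potency for increased incidence of pericardial edema versus DMSO baseline.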 An outline of the steps:
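Tropical 5D wild-type zebrafish embryos were statically exposed until 120 hpf at 28C, with 0.64% DMSO final. Pericardial edema was scored by brightfield as present or absent; endpoints were not scored in dead embryos.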

For 17 compounds, outcome and AC50 results are on record in PubChem BioAssay (EPA / NIEHS).

Molecules are shown by their SMILES. Where “and” joins values, the source holds several entries; their conditions need not be identical. Equal entries are not always repeated. Results filed as inconclusive are left out. The source holds several records for some structures; these can differ, active in one and inactive in another. Calls of active or inactive are those of the source. How the source made its calls: active means hit-call score of the fitted dose curve at least 0.9, where 1 is the maximum; inconclusive means response in the unintended direction; inactive means score below 0.9.

Chain of Cellular tumor antigen p53 (Homo sapiens) (P04637 whole entry, looked up): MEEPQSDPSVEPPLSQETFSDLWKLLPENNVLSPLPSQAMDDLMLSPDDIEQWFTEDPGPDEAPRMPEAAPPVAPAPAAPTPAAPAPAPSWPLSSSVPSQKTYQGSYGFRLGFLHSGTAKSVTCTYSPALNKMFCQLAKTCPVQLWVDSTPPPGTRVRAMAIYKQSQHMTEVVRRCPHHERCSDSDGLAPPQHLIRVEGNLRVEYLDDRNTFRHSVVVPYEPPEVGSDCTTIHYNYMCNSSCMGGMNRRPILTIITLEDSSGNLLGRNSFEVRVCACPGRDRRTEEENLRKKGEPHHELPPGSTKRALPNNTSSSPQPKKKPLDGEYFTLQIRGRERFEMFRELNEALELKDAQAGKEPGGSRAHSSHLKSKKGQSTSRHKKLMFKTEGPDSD

With `CCCCCCCC(=O)O`, the compound was classed as inactive in experiment [1], in experiment [2], in experiment [3], in experiment [4], in experiment [5] and in experiment [6]. Further, the outcome in experiment [7], in [8], in [9] and in experiment [10] was inactive.

Turning to `COc1ccc([N+](=O)[O-])cc1N`, the result in [1], in experiment [2], in experiment [3], in experiment [4], in experiment [5] and in [6] was inactive. Besides, the call in experiment [7], in [8], in experiment [9] and in experiment [10] was inactive.

On to `Oc1cc2ccccc2c2ccccc12`, for which the concentration at half-maximal activity (AC50) is 13.3 µM (active) in [1]; 20.4 µM (active) in [2]; 14 µM (active) in [3]; 38.3 µM (active) in [4]; 10.4 µM (active) in [5]; 40 µM (active) in experiment [6]. The AC50 is 14.3 µM (active) in experiment [7], 9.87 µM (active) in experiment [8], 10.8 µM (active) in [9] and 31.9 µM (active) in experiment [10].

Regarding `CN1CCN(c2ccccc2/C=C2\SCCN(c3ccc(Cl)c(Cl)c3)C2=O)CC1`, the AC50 in experiment [1] is 83.7 µM (active). For the same compound, the result in experiment [2], in experiment [3], in experiment [4], in [5], in experiment [6] and in experiment [7] was inactive. Moreover, the call in experiment [8], in experiment [9] and in [10] was inactive.

With `Cc1oc(-c2ccccc2)nc1CCOc1ccc(C[C@H](Nc2ccccc2C(=O)c2ccccc2)C(=O)O)cc1`, the AC50 in [1] was 15.5 µM (active); in [2] it was 41.6 µM (active); in experiment [3], 12.9 µM (active). Moreover, the outcome in experiment [4], in experiment [5], in [6], in experiment [7], in [8] and in [9] was inactive. Moreover, the compound was called inactive in [10].

`CC(O)CO` (centres undefined): the call in [1], in [2], in experiment [3], in experiment [4], in experiment [5] and in [6] was inactive. The call in [7], in [9] and in experiment [10] was inactive.

Take `CCCCC(CC)COC(=O)CCCCC(=O)OCC(CC)CCCC` (centres undefined): the result in experiment [1], in [2], in experiment [3], in experiment [4], in [5] and in experiment [6] was inactive. In addition, the call in experiment [7], in experiment [8], in experiment [9] and in experiment [10] was inactive.

On to `Cc1cc(CCN2CCN(c3nsc4ccccc34)CC2)cc2c1NC(=O)CC2(C)C`, for which the outcome in [1] and in experiment [3] was inactive. Besides, the AC50 is 82.8 µM (active) in [2]; 3.6 µM (active) in experiment [4]; 5.38 µM (active) in experiment [5]; 3.05 µM (active) in experiment [6]; 3.18 µM (active) in experiment [7]; 3.26 µM (active) in experiment [8]. In addition, the values for the AC50 in experiment [9] and in [10] were 6.42 µM (active) and 2.96 µM (active), respectively.

Take `O=c1c(-c2ccc(O)cc2)coc2cc(O)ccc12`: the result in experiment [1], in experiment [2], in experiment [3], in [4], in [5] and in [6] was inactive. Besides, the result in experiment [7], in experiment [8], in experiment [9] and in experiment [10] was inactive.

Consider `Oc1cccc(O)c1`, for which the call in experiment [1], in experiment [2], in experiment [3], in experiment [4], in [5] and in experiment [6] was inactive. Also, the outcome in [7], in [8], in experiment [9] and in experiment [10] was inactive.

Take `O=[N+]([O-])c1ccc(O)cc1`: the result in experiment [1], in experiment [2], in experiment [3], in experiment [4], in [5] and in [6] was inactive. Further, the call in [7], in [8], in experiment [9] and in [10] was inactive.

Take `CCCCCCCCCCCCCC[N+](C)(C)C`: the AC50 in experiment [1] is 76.6 µM (active) and 45.3 µM (active); in experiment [2], 63.8 µM (active) and 26.6 µM (active) and 23.1 µM (active). Further, in experiment [1], the call was inactive.

Consider `Nc1cccc2c(N)cccc12`, for which the outcome in [1], in experiment [2], in [3], in experiment [4], in experiment [5] and in experiment [6] was inactive. For the same compound, the result in [7], in [8], in [9] and in experiment [10] was inactive.

Take `O=C(O)Cc1cc(I)c(Oc2cc(I)c(O)c(I)c2)c(I)c1`: the concentration at half-maximal activity (AC50) in [1] was 49.3 µM (active); in experiment [2] it was 33.1 µM (active); in experiment [3], 8.91 µM (active); in [5], 0.0204 µM (active); in [6] it was 0.0114 µM (active); in experiment [7], 0.00601 µM (active). Moreover, the AC50 in [8] was 0.00848 µM (active). Besides, the result in experiment [4], in experiment [9] and in [10] was inactive.

For `Cc1ccc(S(=O)(=O)O)c(C)c1`, the outcome in experiment [1] and in [2] was inactive.

Regarding `O=C(OCCOCCOC(=O)c1ccccc1)c1ccccc1`, the compound was classed as inactive in [1], in experiment [2], in experiment [3], in [4], in experiment [5] and in experiment [6]. The call in experiment [7], in experiment [8], in experiment [9] and in experiment [10] was inactive.

In the case of `COCC(C)O` (centres undefined), the compound was classed as inactive in [1], in experiment [2], in experiment [3], in experiment [4], in [5] and in experiment [6]. Also, the compound was classed as inactive in experiment [7], in [8], in experiment [9] and in experiment [10].

By AC50 is commonly meant the concentration giving half of the maximal activity seen.
